TGFb SMAD3 inh – TGF-b pathway inhibition; HepG2 CAGA-GFP TGF-b/SMAD3 reporter, GFP fluorescence, 18 h; TGF-beta stimulated, 500 pg/mL final; Potency, µM (titrated, usually from 46.1 µM), for inactives: top-dose activity, negative = inhibition, hits mostly inhibitors; hit rate 1.2% among 410,000; also: potency is read from the fitted curve at half-maximal effect; % is scaled to controls: 0 for no effect and ±100 for the full control effect; nearly all actives have a fitted effect of over 65% in size
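Using HEPG2 CAGA-GFP reporter cells at 1000 cells/well, we pinned test compounds, stimulated with recombinant TGF-beta (500 pg/mL final) and measured total well GFP after 18 h.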
ATXN2 expr inh – inhibitors of ATXN2 expression. HEK-293 ATXN2-luciferase reporter, luminescence, 24 h. hit rate 0.72% among 360,000. Potency, µM (series often up to 57 µM), without a hit: at the highest dose activity change, negative = inhibition, hits mostly inhibitors; also: potency is read from the fitted curve at half-maximal effect; % is scaled to controls: 0 for no effect and ±100 for the full control effect; nearly all actives have a fitted effect of over 55% in size
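ATXN2-luciferase reporter cells (luciferase flanked by upstream and downstream ATXN2 gene portions) were treated 24 h at 37 °C with compounds at up to 57 uM. SteadyGlo luminescence gave expression; GF-AFC fluorescence gave viability.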
S2 tox – cell viability loss in ATXN counter-screen; hit rate 0.49% among 400,000; AID 651635; S2 cells (HEK-293 line with an ATXN2-luciferase reporter) viability, CellTiter-Fluor protease fluorescence, 24 h; Potency, µM (highest dose often 56.7 µM), actives largely listed as cytotoxic; also: potency is read from the fitted curve at half-maximal effect; nearly all actives have a fitted effect of over 40% in size
IL-1B inflam inh – inhibitors of inflammasome signaling (IL-1 beta secretion); THP-1 LPS/ATP IL-1B secretion, AlphaLISA, 16 h; active compounds read low; activity change, % at 57.5 µM; hit rate 4.7% among 360,000; AID 743279; in the data active = activity change below about -50%; inconclusive = mostly about -30% to -49%; also: % is scaled to controls: 0 for no effect and ±100 for the full control effect
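THP-1 cells pretreated 1 hr with compounds (up to 57.5 uM final), then stimulated with LPS (250 ng/mL final) plus ATP (1.25 mM final); secreted IL-1B measured by AlphaLISA after 16 hr, decreased signal indicating inhibition.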
HepG2 tox – kills HepG2 cells in TGF-b inhibitor counter-screen; HepG2 CAGA-GFP viability, ATP luminescence, 18 h; hit rate 0.76% among 410,000; Potency, µM (top dose mostly 46.1 µM), for inactives: top-dose activity change, negative = cytotoxicity, most hits filed as cytotoxic; AID 588856; also: potency is read from the fitted curve at half-maximal effect
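HepG2 CAGA-GFP cells (1000/well, DMEM with 1% FBS) received compound, then TGF-beta at 500 pg/mL final, and were incubated 18 hours at 37 degrees C. Viability was read by CellTiter-Glo luminescence. Media-only wells were set as complete cell-killing and DMSO as no toxicity.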
* hit, by the source's call; i = inactive; ? = inconclusive; · = not tested or not shown; [ ] = another dose, or the depositor's remark. A selection: hits, their analogues and other compounds. The true share with any hit is near 5.7%. Unless noted, calls follow the shape of the dose curve; as a rule, active = well fitted curve in the direction sought with a large enough effect; inconclusive = small, poorly fitted or top-dose-only effect, or another doubt; inactive = no such curve, though single readings can be large; an effect the other way counts as inactive or inconclusive.

SMILES	TGFb SMAD3 inh	ATXN2 expr inh	S2 tox	IL-1B inflam inh	HepG2 tox
O=[N+]([O-])c1ccc(CSc2ccc(S(=O)(=O)N3CCCCC3)cn2)cc1	?	-20%	i	-50*	-53%
COc1ccccc1N=Cc1c(C)[nH]n(-c2ccc(C)cc2C)c1=O	-5%	-26%	i	22	-2%
C=C[C@@H]1c2ccccc2N(S(=O)(=O)c2ccc(C)cc2)[C@H](c2ccc(OC(C)=O)cc2)C1(C#N)C#N	?	?	?	-16	-45%
O=C(C1=C[C@H](c2ccc(C(F)(F)F)cc2)C[C@H](OCCCCO)O1)N1CCN(Cc2ccccc2)CC1	?	-10%	i	-54*	2%
Cc1cccc(NC(=O)CSc2nc3ccccc3nc2N2CC(C)OC(C)C2)c1 (stereo not drawn)	?	-11%	?	7	8%
COc1ccc(/C=C2\SC(=O)N=C2N)cc1OC	15%	·	i	8	-10%
CCC(Cc1ccccc1)NC(=O)c1csc2c1CCCCC2 (stereo not drawn)	-25%	30%	i	·	-14%
O=c1c2ccccc2sn1-c1ccc(Cl)c(S(=O)(=O)N2CCOCC2)c1	?	·	·	·	-35%
CN(C)c1ccc(/C=C2\C(=O)/C(=C\c3ccc(N(C)C)cc3)c3ccccc32)cc1	5%	·	·	·	-11%
Cc1ccc(C(C(=O)NC2CCCC2)N(Cc2ccc3c(c2)OCO3)C(=O)c2snc(C(N)=O)c2N)cc1 (stereo not drawn)	-18%	-4%	i	-21	-13%
Cc1cc(C)c2nc(C)cc(N/N=C/c3ccc(O)cc3)c2c1	20µM*	?	?	-98*	18µM*
CCC(C)(C)n1nnnc1C(c1ccc(C)cc1)N1CCN(Cc2ccc3c(c2)OCO3)CC1 (stereo not drawn)	14%	19%	?	-53*	-14%
CN(C)c1ccc(C=O)c(Cl)c1	-25%	·	·	·	-1%
C/C=C(\C)C(=O)OC1[C@H](OC(C)=O)C2(CO)C(CC1(C)C)C1=CCC3C4(C)CCC(O[C@@H]5O[C@H](C(=O)O)[C@@H](O[C@@H]6O[C@H](CO)[C@@H](O)[C@H](O)[C@H]6O)[C@H](O)[C@H]5O[C@H]5O[C@H](CO)[C@@H](O)[C@H](O)[C@H]5O)[C@](C)(CO)C4CCC3(C)[C@]1(C)C[C@H]2O (stereo partly drawn)	4.5µM*	8.9µM*	14µM*	-105*	-102%
O=C(NNC(=O)c1cc2ccccc2cc1O)c1cccs1	-9%	10%	?	176	-23%
Cc1ccc(C)c(NC(=O)CN2C(=O)CCc3cc(S(=O)(=O)N4CCCCC4)ccc32)c1	-3%	5%	i	·	-28%
C=CCC[C@H](Cc1ccc(F)cc1)C(=O)OC[C@H](Cc1c[nH]c2ccccc12)NC(=O)[C@H](CC=C)CC(=O)N[C@H](CO)Cc1ccccc1	-19%	-9%	?	-8	-7%
Cc1cccc(NC(=O)c2nc(S(C)(=O)=O)ncc2Cl)c1	7.9µM*	?	?	·	20µM*
COc1cccc(-c2nc(NC(C)(C)C)c3ccccc3n2)c1O	-52%	0%	i	-51*	-19%
CN(C(=S)Nc1ccc(SC(F)F)cc1)c1ccc(O)cc1	8%	-8%	i	-54*	-4%
CC(C)C[C@@H](CN1CCCC1CN1C(=S)NC[C@@H]1Cc1ccccc1)N1C[C@H](Cc2ccc(O)cc2)N(CCc2ccccc2)C1=S (stereo partly drawn)	·	-35%	?	9	·
COc1cccc(OC)c1NC(=O)c1nc2c(nnn2Cc2ccccc2Cl)c(=O)[nH]1	-1%	-20%	i	20	-24%
CCOC(=O)/C=C/C(=O)Nc1ccc(S(=O)(=O)Nc2c(C)cc(C)cc2C)cc1	?	?	?	-72*	-38%
CCCCCc1cc(=O)oc2c(C(CCN(CC)CC)c3ccc(OC)cc3)c(OC)cc(OC)c12 (stereo not drawn)	?	?	32µM*	?	-101%
COc1ccc(NC(=O)CN2C(=O)C(c3ccccc3)=NC23CCCCCC3)cc1	5%	5%	i	-56*	-2%
SMILES	TGFb SMAD3 inh	ATXN2 expr inh	S2 tox	IL-1B inflam inh	HepG2 tox
O=C(COc1ccccc1-c1ccccc1)N/N=C/c1ccc2ccccc2c1	7.1µM*	?	?	20	-55%
CC(C)c1ccc(CN2CCN(C(=O)CCl)CC2)cc1	?	·	·	-100*	-95%
COC(=O)c1c(-c2cccs2)csc1NC(=O)COc1ccc(C(C)C)cc1	·	·	·	·	-1%
CCOC(=O)C1=C(COC(=O)c2sccc2C)NC(=O)NC1C (stereo not drawn)	3%	·	i	-15	-8%
COCCn1c(/C=C/c2ccccc2)nc2ccccc21	-12%	75%	i	-2	-42%
Cc1ccc(NCC(=O)N/N=C\C(Br)=C\c2ccccc2)cc1	?	?	?	-98*	-67%
Cc1nc(NCCc2ccc(F)cc2)c(C#N)c(C)c1[N+](=O)[O-]	3%	13%	?	-94*	0%
N#Cc1cccc(-n2c(-c3ccccc3)nnc2-c2ccccc2)c1C#N	22%	21%	i	?	-23%
O=C(Cc1csc(-c2ccc(Cl)cc2)n1)Nc1cccc(S(=O)(=O)NC2=NCCC2)c1	-34%	?	i	-52*	-22%
c1ccc(C2=NNC(=NC3CC3)SC2)cc1	4%	?	i	-13	7.1µM*
CCOc1ccc2[nH]c3c(NCCc4ccc(OC)c(OC)c4)ncnc3c2c1	-12%	18µM*	?	-96*	-60%
C=CCn1c(SCC(=O)NCc2ccc3c(c2)OCO3)nc2scc(-c3ccccc3)c2c1=O	-11%	2%	i	?	-13%
Cc1c(C(=O)N2CCC(C)CC2)c(S(=O)(=O)Nc2cccc(C#N)c2)c(C)n1C	0%	·	·	·	1%
O=C(CCCN1C(=O)/C(=C\c2ccccc2)SC1=S)Nc1ccc(C(=O)O)cc1	-1%	5%	i	6	-4%
Cc1cccc(NC(=O)CSc2nnc(-c3cccs3)o2)c1	6%	86%	i	·	-28%
O=[N+]([O-])c1cc(Br)c(Nc2ccccc2)c([N+](=O)[O-])c1	18µM*	·	13µM*	-98*	-121%
CC1CCc2nc3ncn(Cc4cccc(F)c4)c(=O)c3cc2C1 (stereo not drawn)	-1%	21%	i	·	4%
Cc1ccc(NC(=O)C(=O)NCC(c2ccc3c(c2)OCO3)N2CCN(C)CC2)c(C)c1 (stereo not drawn)	13%	-8%	i	·	-12%
COc1ccc(N2CCN(C(=O)CN3C(=O)CSc4c3c(C)nn4-c3ccccc3)CC2)cc1	0%	-7%	i	·	-2%
Fc1ccc(NC(=S)NC2CC3CCCC(C2)N3Cc2cccs2)cc1 (stereo not drawn)	20%	-10%[11.3 µM]	i	?	0%
COc1ccc(/C=C/C(=O)N(C(C)C)C(C)C)cc1Br	-2%	6%	?	-26	-6%
O=C(COC(=O)CNC(=O)c1ccc([N+](=O)[O-])o1)Nc1ncc(Cl)cc1Cl	?	-4%	i	-92*	-54%
c1nc(CCO[C@H]2CCCCO2)cc2cc3c(cc12)OCO3	10%	11µM*	i	7	-15%
COc1ccc(CCNC(=O)COc2ccc(S(=O)(=O)NC3CCCCC3)cc2Cl)cc1	14µM*	?	·	-5	-38%
Cn1nnnc1SCC(=O)NCc1ccccc1	-20%	3%	i	22	-9%

Bioassay records (PubChem BioAssay)
